In PubChem BioAssay AID1892 (NMMLSC, 2009) one finds binding response (% of control) data, which are given here for 92 compounds.

Structures are written as SMILES. Screen size: about 5,900 compounds; about 140 (2.4%) were called active. Shown is part of a subset that was picked to be rich in actives. Values without a mark were called inactive. Rule as the data show it: active = binding response below about 16% or above about 210%; inactive = in between.

The target of this test is Mitogen-activated protein kinase kinase kinase 2 (Homo sapiens) (UniProt Q9Y2U5). Nature of the test: wildtype MEKK2 PB1-MEK5 interaction enhancers or blockers – biochemical, single concentration, multiplex bead flow cytometry, confirmation (AID 1892). Conditions: Alexa488-MEK5 binding to MEKK2 WT, at 10 µM, actives lie on both sides. (Flow cytometry measures light scatter and fluorescence of single cells or particles in a stream.)
Regarding `C#CCOCCOCCOCCNc1nc(N2CCN(C(=O)[C@H](CCCCN)n3cc([C@@H](N)C(C)CC)nn3)CC2)nc(N2CCN(C(=O)[C@H](Cc3ccc(O)cc3)n3cc([C@@H](N)C(C)CC)nn3)CC2)n1` (some centres not stated), the binding response (% of control) is 183%. With `COc1cc(-c2nnc(Cn3cc(C(F)(F)F)ccc3=O)o2)cc(OC)c1OC` the figure was 103%; with `O=C(Nc1ccn(Cc2ccccc2)n1)c1cccc(F)c1`, 105%. With `CCN1CCN(CCNC(=O)c2ccc(/C=C3/Sc4ccccc4N(Cc4cccc(C)c4)C3=O)cc2)CC1` the figure was 236% (active); with `CC(C)c1ccc(C(=O)NCCCc2ccccc2)cc1`, 94%; with `CN1C(=O)/C(=C\c2ccc(-c3ccccc3)o2)SC1=S`, 23%. `Cc1nc2cc(S(=O)(=O)C(F)(F)F)ccc2s1`: the binding response (% of control) is 106%. On to `CC(C)CC(=O)N1CCN(Cc2ccccc2Br)CC1`, for which the binding response (% of control) is 105%. With `CCO[C@H]1OC(C(=O)N2CCOCC2)=C[C@@H](c2ccc3c(c2)OCO3)[C@@H]1CCCO`, the binding response (% of control) is 101%. On to `CN(c1ccccc1)c1ccc(/C=c2\s/c(=C(/C#N)C(=O)C(C)(C)C)n(Cc3ccco3)c2=O)cc1`, for which the binding response (% of control) is 73%. With `O=C(Nc1cccnc1)c1cc(Cl)ccc1Cl`, the binding response (% of control) was 109%. As to `CC1(C)Cc2cccc(OCC(=O)N3CCN(c4ccc([N+](=O)[O-])cc4)CC3)c2O1`, the binding response (% of control) is 99%. On to `COC(=O)c1cc(NC(=O)c2cc(C(C)(C)C)nn2Cc2cccc(C)c2)ccc1N1CCOCC1`, for which the binding response (% of control) is 102%. Then `O=C(O)CCCC(=O)Nc1ccc(Oc2cccc(C(F)(F)F)c2)nc1`, with 106%; and `COc1cccc(OC)c1C(=O)Nc1ccc(Cc2ccncc2)cc1`, with 100%; and `Cc1cccc(CN2CCC(CNC(=O)Nc3ccc(F)c(Cl)c3)CC2)c1`, with 126%. Regarding `COc1cc(NC(=S)NCc2ccco2)c(OC)cc1Cl`, the binding response (% of control) was 108%. Regarding `COC(=O)c1c(NC(=O)COC(=O)[C@@H](NS(=O)(=O)c2ccccc2)C(C)C)sc2c1CCC2`, the binding response (% of control) was 96%. For `Cc1ccc(Nc2nc(CSc3nnc(-c4ccncc4)n3-c3ccccc3C)cs2)cc1`, the binding response (% of control) was 101%. Consider `CN(C)CCCNC(=O)/C=C/c1ccc(OCc2c(F)cccc2Cl)cc1`, for which the binding response (% of control) was 150%. As to `CCCCn1c(SCC(=O)NCCc2ccc(OC)c(OC)c2)nc2c1c(=O)n(C)c(=O)n2C`, the binding response (% of control) is 103%.

Turning to `Cn1c(=NC(=O)CSCC(=O)N2CCOCC2)sc2ccccc21`, the binding response (% of control) was 90%. On to `CCOC(=O)CN(C)S(=O)(=O)c1ccc(-c2cc(C(=O)OC)sc2C(F)(F)F)cc1`, for which the binding response (% of control) was 101%. As for `CCC(C)OC(=O)C(C)Oc1ccc(-c2ccccc2)cc1` (configuration not stated), the binding response (% of control) is 106%. As to `COc1ccc(C2CC(=O)Nc3cc(C)c(C)cc32)c(OC)c1OC` (configuration not stated), the binding response (% of control) was 101%. With `COc1ccc(CCn2c(NN=C3CCCC3)nc3c2c(=O)[nH]c(=O)n3C)cc1`, the binding response (% of control) is 102%. Turning to `CC(C)C(=O)N1c2ccccc2NC2=C(C(=O)CCC2)C1c1ccc(N(C)C)cc1` (configuration not stated), the binding response (% of control) is 116%. On to `COc1ccc(S(=O)(=O)Nc2ccc3oc(C)c(C(C)=O)c3c2)cc1`, for which the binding response (% of control) is 95%. For the compound `Clc1ccc(-c2nnc(SCc3nc4ccccc4s3)o2)cc1`, the binding response (% of control) was 98%. For the compound `C/C=C/c1ccc(OCCCCN2CCC(C)CC2)c(OC)c1`, the binding response (% of control) was 109%. With `CCNC(=O)CSc1nc(-c2ccccc2)cs1` the figure was 99%; with `CN(Cc1ccccc1)CC(O)COc1ccc(CNCc2cc3ccccc3s2)cc1` (configuration not stated), 129%. Regarding `COc1ccc(SC[C@H](Cc2ccccc2)N2CCN(CCc3ccccc3)CCC2=O)cc1`, the binding response (% of control) was 129%.

Consider `COc1cccc(OCC(=O)NNC(=O)c2cnccn2)c1`, for which the binding response (% of control) is 98%. Then `O=C(OCc1cc(Cl)ccc1OC(F)F)c1cccnc1`, with 95%; and `CCN1CCN(c2nc(Nc3cc(OC)ccc3OC)nc(Nc3cc(OC)ccc3OC)n2)CC1`, with 148%; and `CCOc1ccc(NC(=O)Nc2cc(C)ccc2OC)cc1`, with 106%. `O=c1[nH]c(=S)[nH]c2[nH]c(=S)[nH]c12`: the binding response (% of control) is 101%. With `CCOc1cc(C(=O)OCC(=O)Nc2cccc(C)c2)ccc1OCC(=O)N1CCOCC1` the figure was 106%; with `O=c1c(/C=N/O)coc2ccc(Cl)cc12`, 100%. `COc1cccc(NC(=S)NCCCN2CCOCC2)c1`: the binding response (% of control) is 109%. On to `O=C(OCC1O[C@@H](OC(=O)c2cc(O)c(O)c(O)c2)[C@@H](OC(=O)c2cc(O)c(O)c(O)c2)[C@@H](OC(=O)c2cc(O)c(O)c(O)c2)[C@@H]1OC(=O)c1cc(O)c(O)c(O)c1)c1cc(O)c(O)c(O)c1` (some centres not stated), for which the binding response (% of control) is -1% [inhibitor] (active). In the case of `CCc1ccc2nc(Nc3ncc(C(C)=O)c(C)n3)nc(C)c2c1`, the binding response (% of control) is 103%.

Regarding `CCCCCCCCCCOC(=O)Cn1c(COc2ccc(C)cc2)[n+](C)c2ccccc21`, the binding response (% of control) is 217% (active).

For the compound `C[C@H]1CCC(=O)N([C@H](CSc2ccccc2)Cc2ccccc2)CC1`, the binding response (% of control) is 111%. Then `CCCCOC(=O)c1ccc(N2C(=O)CC(N3CCN(C/C=C/c4ccccc4)CC3)C2=O)cc1` (configuration not stated), with 124%. On to `COC(=O)C1=NN(c2ccccc2)C2C(=O)N(c3ccccc3OC)C(=O)C12` (configuration not stated), for which the binding response (% of control) is 97%.

Consider `Cc1ccc(C(=O)NC(=S)Nc2ccc3[nH]c(=O)[nH]c3c2)cc1C`, for which the binding response (% of control) is 101%. On to `CC(C)CC(=O)NC(=S)Nc1cc(C(=O)O)ccc1Cl`, for which the binding response (% of control) was 102%. For `CCCCCCCCCCOC(=O)Cn1c(COc2cccc(OC)c2)[n+](C)c2ccccc21`, the binding response (% of control) is 257% (active). Turning to `COc1ccc(S(=O)(=O)N2CN(CCc3ccc(OC)c(OC)c3)c3nc4ccccc4nc32)cc1`, the binding response (% of control) was 96%.

In the case of `CCOc1cc(C2C(C(=O)OC)=CN(C3CCCC3)C=C2C(=O)OC)cc(Br)c1O`, the binding response (% of control) was 108%. As to `Cc1noc(C)c1S(=O)(=O)N(C)Cc1ccccc1`, the binding response (% of control) is 105%. For the compound `C#CCOCCOCCOCCNc1nc(N2CCN(C(=O)C([C@@H](C)CC)n3cc(C(N)COC(=O)C(F)(F)F)nn3)CC2)nc(N2CCN(C(=O)[C@H](CCCCN)n3cc(C(N)CC(C)C)nn3)CC2)n1` (some centres not stated), the binding response (% of control) is 191%. Consider `C=C(C)C1CC=C(C)/C(=N\NC(=O)CNc2ccccc2OC)C1` (configuration not stated), for which the binding response (% of control) was 107%. Then `C=CCN(CC=C)S(=O)(=O)c1ccc(C(=O)Nc2sc3c(c2C(N)=O)CCCCC3)cc1`, with 99%; and `COc1cccc(Nc2ncccc2C(=O)O)c1`, with 97%; and `COc1cccc(/C=N\NC(=O)C2=NNC(=O)C2C)c1O` (configuration not stated), with 100%. For `FC(F)(F)c1nc(-c2ccccc2)ncc1-c1nnnn1-c1ccccc1`, the binding response (% of control) is 96%.

Turning to `Cc1ccccc1OCC(=O)Nc1ccc(N2CCN(C(=O)C(C)C)CC2)c(Cl)c1`, the binding response (% of control) is 93%. Turning to `O=C(NC1CCN(Cc2ccccc2)CC1)c1cc(Br)c(Br)[nH]1`, the binding response (% of control) was 128%. With `CC(=O)N1CCN(S(=O)(=O)c2ccc(C)c([N+](=O)[O-])c2)C1C(C)C` (configuration not stated), the binding response (% of control) is 97%. For the compound `O=C1NCC(=O)N(Cc2ccccc2)/C1=C/c1ccccc1`, the binding response (% of control) was 75%.

On to `Cc1ccc(CNC(=O)Cn2c(=O)c3sccc3n(Cc3cccc([N+](=O)[O-])c3)c2=O)cc1`, for which the binding response (% of control) is 103%. Regarding `O=C(NCCCN1CCCCCC1)C1CC(=O)N(C2CCCC2)C1` (configuration not stated), the binding response (% of control) was 1% [inhibitor] (active). As for `Cc1nn(-c2ccccc2)c(C)c1NC(=O)CCl`, the binding response (% of control) is 95%.

Take `CCOC(=O)Cc1csc(NC(=O)CSc2nc(C)cc(=O)[nH]2)n1`: the binding response (% of control) is 92%. `CCCCNC(=O)N1CCCC(N(C)CCc2ccc(OC)c(OC)c2)C1` (configuration not stated): the binding response (% of control) was 103%.

Consider `c1ccc(CN2CCC(N=C3NN=C(c4ccc5c(c4)OCCO5)CS3)CC2)cc1`, for which the binding response (% of control) is 164%. As to `CCOC(=O)c1sc2nc(C)nc(SCC(N)=O)c2c1C`, the binding response (% of control) was 102%. Take `Cc1cn(COC/C=C/c2ccccc2)c(=O)[nH]c1=O`: the binding response (% of control) is 103%. Take `COc1cccc(CNCCc2c[nH]c3ccccc23)c1OCc1ccccc1F`: the binding response (% of control) was 131%. Take `O=C(/C=C/Nc1ccccc1)c1cnc(-c2ccccc2)s1`: the binding response (% of control) is 107%.

As for `Cc1ccc(N(CCC(=O)O)S(=O)(=O)c2cccc(C(F)(F)F)c2)cc1`, the binding response (% of control) was 102%. `Cc1cnc(NC(=O)Cn2cnc3c2c(=O)n(C)c(=O)n3C)s1`: the binding response (% of control) was 96%. Regarding `CCn1c(NC(=O)c2ccccc2)c(-c2cccs2)c(=O)c2ccccc21`, the binding response (% of control) was 102%. Consider `COc1ccc(N2CCN(Cc3nnc(-c4ccccc4)o3)CC2)cc1`, for which the binding response (% of control) is 94%. For `Cc1ccccc1CCN(CC(=O)NC1CCCCC1)C(=O)c1csnn1`, the binding response (% of control) is 96%.

Take `CCOC(=O)c1c(-c2ccccc2)csc1NC(=S)NC(=O)c1ccccc1`: the binding response (% of control) is 102%. Take `N=C1/C(=C/c2cccn2-c2cccc([N+](=O)[O-])c2)C(=O)N=C2SC=CN12`: the binding response (% of control) is 99%. Consider `CSCC[C@H](NC(=O)CCCn1nnc2ccccc2c1=O)C(=O)O`, for which the binding response (% of control) is 105%. Regarding `COc1ccc(C(=O)C[n+]2ccc(C)cc2)cc1`, the binding response (% of control) was 104%. With `CCC(=C/c1sc2ccc3ccccc3c2[n+]1C)/C=C1\Sc2ccc3ccccc3c2N1C` the figure was 13% [inhibitor] (active); with `O=C(O)/C(=C/c1cccnc1)NC(=O)c1ccccc1`, 103%. On to `Cc1ccc(N2C(=O)CC(N3CCSCC3)C2=O)c(C)c1` (configuration not stated), for which the binding response (% of control) was 103%. Turning to `COCC(C)NC(=O)COc1nncc2ccccc12` (configuration not stated), the binding response (% of control) is 96%. Turning to `Cc1ccc(C(=O)N/C(=C/c2ccco2)C(=O)NCCc2c[nH]c3ccccc23)cc1C`, the binding response (% of control) was 101%. Turning to `CCCCN1C(=O)/C(=C(/C#N)C(N)=O)c2ccccc21`, the binding response (% of control) was 102%. On to `CNC(=O)/C(=C\C=C\c1ccccc1)NC(=O)c1ccc([N+](=O)[O-])cc1`, for which the binding response (% of control) was 99%. In the case of `O=C(NCCN1CCOCC1)[C@H](Cc1ccccc1)N1C(=O)c2ccccc2C1=O`, the binding response (% of control) was 103%. Turning to `CN(C)c1ccc(/C=C2\NC(=S)N(Cc3ccccc3)C2=O)cc1`, the binding response (% of control) is 86%. With `CNC(C)C#Cc1ccc2sc3cc(OC)c(OC)cc3c(=O)c2c1` (configuration not stated), the binding response (% of control) was 128%.
